# Test results published in PubChem BioAssay (EPA / NIEHS).
# More than one record can exist for a structure, and the calls need not agree. Calls of active or inactive are those of the source. How the source made its calls: active means hit-call score of the fitted dose curve at least 0.9, where 1 is the maximum; inactive means score below 0.9.
# Assay: ATG_CMV_CIS: Attagene CIS-FACTORIAL HepG2 Assay for human CMV (Internal Marker) (AID 2282928);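 further: endpoint acts as a background internal control marker rather than a target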
# Settings: HepG2 CMV promoter reporter, transcription factor profiling; actives raise or lower the signal
# Method in brief: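 Cell system: HepG2, transiently transfected multiple reporter units under cis promoters. Exposure: 24 h. Detection: RT-PCR, FAM labeling, HpaI digestion, capillary electrophoresis. Analysis: bidirectional, DMSO baseline.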
Compound,AC50,outcome
Nc1cc(Cl)c(-c2cc(Cl)c(N)cc2Cl)cc1Cl,2.08 µM (active),–
CCCCCCCCCC=CCC1CC(=O)OC1=O (configuration not stated),66.8 µM (active),–
O=C(Nc1cccc([N+](=O)[O-])c1)c1cc2ccccc2cc1O,–,inactive
CNNCc1ccc(C(=O)NC(C)C)cc1,–,inactive
CCOCCOCC,–,inactive
Cc1cc(=O)oc2cc(O)ccc12,–,inactive
CC1CCC(C(=O)O)CC1 (configuration not stated),–,inactive
Cc1cncc(C)c1,–,inactive
CN(CCO)S(=O)(=O)C(F)(F)C(F)(F)C(F)(F)C(F)(F)C(F)(F)C(F)(F)C(F)(F)C(F)(F)F,–,inactive
Oc1cc2ccccc2cc1O,–,inactive
CCCCCCCC(OC)OC,–,inactive
CCc1cccc(CC)c1N(COC)C(=O)CS(=O)(=O)O,–,inactive
O=C(NCc1ncc(C(F)(F)F)cc1Cl)c1c(Cl)cccc1Cl,–,inactive
CCCCCCc1ccc(N)cc1,–,inactive
O=C1OC(=O)c2cc(-c3ccc4c(c3)C(=O)OC4=O)ccc21,–,inactive
O=C(O)CCC(F)(F)C(F)(F)C(F)(F)C(F)(F)C(F)(F)C(F)(F)F,–,inactive
CCCCCCCCC1CCC(=O)O1 (configuration not stated),–,inactive
CCN(CC)CC,–,inactive
O=C1OC2(c3ccccc31)c1cc(I)c(O)c(I)c1Oc1c2cc(I)c(O)c1I,40.5 µM (active),inactive

Compound,AC50,outcome
C=C(c1ccc(C(=O)O)cc1)c1cc2c(cc1C)C(C)(C)CCC2(C)C,4.89 µM (active),inactive
CCOC=O,–,inactive
CC=O,–,inactive
O=S(=O)(c1ccc(OCc2ccccc2)cc1)c1ccccc1O,51.6 µM (active),–
Clc1ccc(Nc2nnc(Cc3ccncc3)c3ccccc23)cc1,–,inactive
CC(C)C=O,87.6 µM (active),inactive
COC(=O)CC(C(C)=O)C(=O)OC (configuration not stated),–,inactive
C=CC(=O)OCCC(F)(F)C(F)(F)C(F)(F)C(F)(F)C(F)(F)C(F)(F)F,–,inactive
CC1=CC(=O)c2ccccc2C1=O,–,inactive
C=Cc1ccc(O)c(OC)c1,–,inactive
CCCCCCCCCCCC(=O)O,60 µM (active),inactive
CCCCCCC(C)(C)C(=O)O,–,inactive
CCCCCCCCCCCC[N+](C)(C)CCCCCCCCCCCC,182 µM (active),–
CC(C)(C)C1CCCCC1O (configuration not stated),–,inactive
FCOC(C(F)(F)F)C(F)(F)F,–,inactive
C=CC(C)(CCC=C(C)C)OC(C)=O (configuration not stated),–,inactive
NC(C(F)(F)F)C(F)(F)F,–,inactive
COCC1CCC(CO)CC1 (configuration not stated),–,inactive
FC(F)=C(F)C(F)(F)C(F)(F)C(F)(F)C(F)F,–,inactive
